Data reported in PubChem BioAssay (NCATS).
Records with an inconclusive call do not appear. Entries that show only a call come without a potency. Active and inactive are the calls of the source. Calls follow the shape of the dose curve; as a rule, active = well fitted inhibition curve with a large enough effect; inconclusive = small, poorly fitted or top-dose-only effect; inactive = flat fitted curve, though single readings scatter.

The molecules below were run on Zika virus NS2B-NS3 protease (assay: Primary screen GU AMC qHTS for Zika virus inhibitors (AID 1347154; also: nearly all actives have a fitted effect of over 70% in size)). Settings: Zika NS2B-NS3 unlinked protease, AMC fluorogenic substrate; series mostly up to 54.1 µM.
From the text: Avindra Nath, Ph.D., National Institute of Neurological Disorders and Stroke (NINDS), Bethesda, MD
Radhakrishnan Padmanabhan, Ph.D., Georgetown University (GU), Washington D.C.
Zika Virus causes congenital defects, including microcephaly and is associated with Guillain-Barre syndrome, eningoencephalitis and myelitis in infected adult. […] Using a target-based approach, we hope to establish a screening paradigm to uncover novel, cell-active NS2B-NS3 protease (Zika Virus) specific inhibitors from NCATS' collection of small molecules using qHTS.
Early Translation Branch (ETB)
National Center for Advancing Translational Sciences (NCATS), Rockville, MD
National Institute of Health (NIH), Bethesda, Maryland
Padmanabhan lab provided the NS2B hydrophilic domain and NS3 protease domain in a noncovalent complex used for the unlinked assay. Control compound aprotinin is obtained from Thermo Scientific (#78432; Waltham, Massachusetts). NS2B-NS3 AMC substrate (Bz-Nle-Lys-Arg-Arg-AMC; Nle-KRR-AMC) purchased from Bachem (#I-1995; Torrance, CA). Ac-VKTGKR-AMC purchased from Genscript or Bachem, Ac-FAAGKR-AMC purchased from Genscript, Ac-GLVKRR-AMC purchased from Genscript, Ac-LKKR-AMC purchased from Genscript.
GU AMC unlinked NS2B-NS3 protease qHTS protocol
Briefly, 3 microL of Zika virus unlinked NS2B-NS3 protease (25 nM for linked final concentration), in assay buffer (10 mM Tris-HCl pH 8.0 with 0.01% Tween 20) was dispensed into a 1,536-well solid-bottom black plate (Greiner Bio One, Monroe, NC). […] Plates were then read immediately on a ViewLux High-throughput CCD imager (PerkinElmer, Waltham, MA) equipped with standard UV fluorescence optics (340(30) nm excitation, 450(20) nm emission) then incubated (room temperature, protected from light) for 15 minutes (~20% conversion). The change in fluorescence intensity over the 15-minute reaction period was normalized against no-inhibitor and no-enzyme controls and the resulting percent inhibition data were fitted to a 4-parameter Hill equation. Aprotinin was used as the intraplate control.
Potency is read from the fitted curve at half-maximal effect.

Compound	Potency	activity change, negative = inhibition
CN(C)[C@@H]1C(=O)C(C(N)=O)=C(O)[C@@]2(O)C(=O)C3=C(O)c4c(O)cccc4[C@@](C)(O)[C@H]3C[C@@H]12	inactive	–
Clc1cccc(N2CCNCC2)c1	inactive	–
CCN(CC)CCOC(=O)C(O)(c1ccccc1)c1ccccc1	inactive	–
Clc1ccc(CCC(Cn2ccnc2)Sc2c(Cl)cccc2Cl)cc1 (stereo not given)	inactive	–
CNC(=O)N1N=C(c2ccc(N)cc2)c2cc3c(cc2CC1C)OCO3 (stereo not given)	inactive	–
CC1=C2C[C@@H]3[C@@H](CC=C4C[C@@H](O)CC[C@@]43C)[C@@H]2CC[C@]12O[C@H]1C[C@H](C)CN[C@H]1[C@H]2C	inactive	–
CC(CCc1ccccc1)NC(C)C(O)c1ccc(O)cc1 (stereo not given)	inactive	–
OCCOc1ccccc1	inactive	–
C[C@]12C/C(=C/O)C(=O)C[C@@H]1CC[C@@H]1[C@@H]2CC[C@@]2(C)[C@H]1CC[C@]2(C)O	inactive	–
CC(O)(CS(=O)(=O)c1ccc(F)cc1)C(=O)Nc1ccc(C#N)c(C(F)(F)F)c1 (stereo not given)	inactive	–
CCC(C(N)=O)N1CCCC1=O (stereo not given)	inactive	–
Oc1ccc(Cl)cc1Cc1ccccc1	inactive	–
Cc1ccc(S(=O)(=O)N[C@@H](CCCCN)C(=O)CCl)cc1	inactive	–
NCC1(CC(=O)O)CCCCC1	inactive	–
COc1ccc(C(=O)c2c(C)n(CCN3CCOCC3)c3ccccc23)cc1	inactive	–
C[C@@H]1[C@@H](CC(C[C@H]2O[C@@H]3O[C@]4(C)CC[C@@H]5[C@H](C)CC[C@@H]([C@H]2C)[C@@]35OO4)C[S+](=O)([O-])c2ccc(COC(=O)N(C)C)cc2)O[C@@H]2O[C@]3(C)CC[C@H]4[C@H](C)CC[C@@H]1[C@@]24OO3 (stereo not given in full)	inactive	–
O=c1[nH]c2ccccc2n1CCCN1CCC(n2c(=O)[nH]c3cc(Cl)ccc32)CC1	inactive	–
CNCC(O)c1ccc(O)cc1 (stereo not given)	inactive	–
CC(C)CC(N(C)C)C1(c2ccc(Cl)cc2)CCC1 (stereo not given)	inactive	–
C=C1C[C@@H]2[C@H](CC[C@]3(C)C(=O)CC[C@@H]23)[C@@]2(C)C=CC(=O)C=C12	inactive	–

Compound	Potency	activity change, negative = inhibition
O=C1CC[C@@]2(O)[C@H]3Cc4ccc(O)c5c4[C@@]2(CCN3CC2CC2)[C@H]1O5	inactive	–
COC1(CS(=O)c2ccccc2)CCN(CCc2c[nH]c3ccc(F)cc23)CC1 (stereo not given)	inactive	–
c1ccc(C2CC2)c(OCC2=NCCN2)c1	inactive	–
CC1NCCOC1c1ccccc1 (stereo not given)	inactive	–
CCOC(=O)C1(c2ccccc2)CCN(CCC(C#N)(c2ccccc2)c2ccccc2)CC1	inactive	–
CN(C)CCN(C)CCc1ccc(Cl)c(Cl)c1	inactive	–
COC[C@@H](NC(C)=O)C(=O)NCc1ccccc1	inactive	–
Cc1cc(SCc2sc(-c3ccc(C(F)(F)F)c(F)c3)nc2C)ccc1OCC(=O)O	7.64 µM (active)	–
N[C@@H](Cc1ccc(N(CCCl)CCCl)cc1)C(=O)O	inactive	–
c1ccc2c(c1)OCC(C1=NCCN1)O2 (stereo not given)	inactive	–
Nc1ccncc1	inactive	–
NCC(CC(=O)O)c1ccc(Cl)cc1 (stereo not given)	–	-12.9% [at 0.59 µM] (inactive)
CCN(CC)CCN1C(=O)CN=C(c2ccccc2F)c2cc(Cl)ccc21	inactive	–
CCOP(=S)(OCC)Oc1cc(C)nc(C(C)C)n1	inactive	–
CCCC1CCCCN1 (stereo not given)	inactive	–
Cc1ccc(-c2nc3ccc(C)cn3c2CC(=O)N(C)C)cc1	31.6 µM (active)	–
Oc1cccc2cccnc12	inactive	–
CCN(C(C)=O)c1cccc(-c2ccnc3c(C#N)cnn23)c1	31.6 µM (active)	–
Cc1cccc(C)c1NC1=NCCCS1	inactive	–
C=C(C)[C@H]1Cc2c(ccc3c2O[C@@H]2COc4cc(OC)c(OC)cc4[C@@H]2C3=O)O1	inactive	–
